ELG1 genotox = inducers of genotoxicity in HEK293T ELG1-luciferase cells | HEK293T ELG1-luciferase reporter, luminescence, 16 h | Potency, µM (titrated, usually from 46 µM), actives largely listed as activators | hit rate 1.3% among 330,000 | AID 504466; note: nearly all actives have a fitted effect of over 60% in size
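HEK293T cells expressing luciferase-tagged ELG1 were treated with compound or DMSO for 16 hr at 37°C. Luciferase activity was then read after 30 min with ONE-Glo at room temperature; rising signal flags genetic stress.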
FLuc modulator = counter-screen for miR-21 project: firefly luciferase inhibitors or activators; P08659; hit rate 6.9% among 360,000; Potency, µM (top dose mostly 57.5 µM), hits mostly inhibitors; purified FLuc, Km substrates, luminescence inhibition; note: nearly all actives have a fitted effect of over 55% in size
Target sequence (P08659 whole entry, looked up): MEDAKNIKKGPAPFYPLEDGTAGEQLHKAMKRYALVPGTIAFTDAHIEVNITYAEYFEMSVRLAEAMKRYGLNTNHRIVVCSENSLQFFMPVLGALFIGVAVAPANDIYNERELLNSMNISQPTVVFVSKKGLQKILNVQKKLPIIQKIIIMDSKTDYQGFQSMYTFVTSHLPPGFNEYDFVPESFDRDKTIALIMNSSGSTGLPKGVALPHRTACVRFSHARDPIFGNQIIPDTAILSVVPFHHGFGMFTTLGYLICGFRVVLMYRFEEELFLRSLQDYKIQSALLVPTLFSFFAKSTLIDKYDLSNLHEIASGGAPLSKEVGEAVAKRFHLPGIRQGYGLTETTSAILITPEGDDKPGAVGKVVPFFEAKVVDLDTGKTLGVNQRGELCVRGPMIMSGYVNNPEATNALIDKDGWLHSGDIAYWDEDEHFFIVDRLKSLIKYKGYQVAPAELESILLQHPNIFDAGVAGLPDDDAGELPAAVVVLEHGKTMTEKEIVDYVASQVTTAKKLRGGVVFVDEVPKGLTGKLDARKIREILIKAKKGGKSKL
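Biochemical qHTS of compounds, final roughly 60 µM downward over six points, against 10 nM purified firefly luciferase using Km concentrations of substrates (10 uM D-luciferin, 10 uM ATP) in Tris acetate pH 7.5 buffer; luminescence output.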
NPC1 promoter act = activates the NPC1 promoter. Huh7 NPC1 promoter luciferase reporter, 24 h. Potency, µM (highest dose often 9.22 µM), actives largely listed as activators. hit rate 2.4% among 320,000; note: nearly all actives have a fitted effect of over 60% in size
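Cells: Huh7 expressing luciferase under the NPC1 promoter, 1500/well. Seeded 2 h, compound added, incubated 24 h at 37 °C. Luciferase reagent, 10 min ambient, then luminescence.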
SMN2 splice up = SMN2 splice variant enhancement; HEK293 SMN2-luciferase splicing reporter, luminescence, 30-36 h; Potency, µM (doses to about 46.1 µM), most hits filed as activators; hit rate 2.8% among 210,000; AID 1458; note: nearly all actives have a fitted effect of over 55% in size
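qHTS luciferase splicing reporter: luminescence rises when SMN2 exon 7 is included in transfected HEK293 cells. Compound exposure lasted 30-36 h at 37C, with 4.5 mM final sodium butyrate as control, followed by a ONE-Glo read.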
Rab9 prom act = activators of Rab9 promoter. hit rate 2.8% among 320,000. Huh7 Rab9 promoter-luciferase reporter, luminescence, 24 h. AID 485297. Potency, µM (series often up to 9.22 µM), usual class: activators; note: nearly all actives have a fitted effect of over 60% in size
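Promoter activation is measured as luciferase luminescence in Huh7 cells stably transfected with a Rab9 promoter–luciferase construct, following 24 h compound exposure at 37 °C and 10 min reagent incubation at ambient temperature.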
Luc counter = blocks Kinase-Glo luciferase, a counter-screen artifact. Q27757. Kinase-Glo luciferase, ATP luminescence, 8 min. AID 1379. Potency, µM (doses to about 38.3 µM), most hits filed as inhibitors. hit rate 0.28% among 200,000; note: nearly all actives have a fitted effect of over 60% in size
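Compounds were added to a substrate mix at pH 7.2 (50 mM imidazole, 10 uM ATP, within the enzyme's linear range), followed by Kinase-Glo detection reagent; luminescence was measured after 8 minutes at ambient temperature.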
Numbers stand for hits; n = inactive; u = inconclusive; x = no result shown; [ ] = another dose, or the depositor's remark. Shown are actives, neighbours in structure and some others; about 7.5% of the full set was active somewhere. Calls come from the whole dose curve; as a rule, active = well fitted curve in the direction sought with a large enough effect; inconclusive = small, poorly fitted or top-dose-only effect, or another doubt; inactive = no such curve, though single readings can be large; an effect the other way counts as inactive or inconclusive.

SMILES | ELG1 genotox | FLuc modulator | NPC1 promoter act | SMN2 splice up | Rab9 prom act | Luc counter
COc1ccccc1C(=O)NC(=O)CSc1nc(C)cs1 | n | 13µM | n | x | n | x
COc1ccc(C2CC2/C(=N/OC(=O)c2cccs2)c2ccccc2)cc1 (stereo not drawn) | u | 12µM | u | u | u | n
c1ccc(-c2cnc(-c3cccnc3)o2)cc1 | u | 15.1µM | u | n | u | n
COCCn1c(=O)c(-c2ccc(OC)cc2)nc2cnc(Nc3ccccc3)nc21 | x | x | x | n | x | n
Cc1cc(C(=O)COc2ccc(F)cc2Br)c(C)n1C1CC1 | n | 10.7µM | n | x | u | x
CC1(C)CC(=O)C(C(C2=C(O)CC(C)(C)CC2=O)c2ccc(O)c([N+](=O)[O-])c2)=C(O)C1 | n | 24µM | n | n | n | n
CCOC(=O)Cc1nnc(-c2ccccc2)o1 | n | n | n | n | n | n
Cc1ccc(CNC(=O)Cc2noc3ccccc23)cc1 | u | 6.75µM | 0.891µM | x | 1.78µM | n
Oc1cc(O)cc(/C=C/c2ccc(O)c(O)c2)c1 | 5.17µM | 9.53µM | u | 31.6µM | n | u
O=c1c2ccccc2sc2ccc(Cl)cc12 | n | u | n | n | n | n
CCC1=[N+](CC(=O)c2ccc(C)cc2)CCn2c(C)ccc21 | n | n | 2.2µM | u | 0.89µM | n
Nc1cccc(NC(=O)c2cccs2)c1 | n | n | n | u | n | n
COc1cc(C)ccc1OCCSc1nc2ccc(NC(=O)c3ccc(F)cc3)cc2s1 | x | n | x | x | x | x
CCOC(=O)c1c(NC(=O)c2ccc(S(=O)(=O)N(CC(C)C)CC(C)C)cc2)sc2c1CCN(C(=O)OCC)C2 | x | n | x | x | x | x
O=C1O/C(=C/c2ccccc2)c2ccccc21 | n | 12µM | n | n | n | n
CC(C)(C)c1ccc(C(=O)COC(=O)CN2C(=O)NC3(CCCC3)C2=O)cc1 | n | 8.5µM | n | x | n | x
N/C(=N\OC(=O)c1ccccc1)c1ccncc1 | u | 19µM | u | n | 2.82µM | n
O=[N+]([O-])c1cc(-c2ccc(C(=S)N3CCOCC3)o2)ccc1Cl | n | 15µM | n | n | n | n
CCOc1ccc(NC(=O)c2cccc(NC(=O)c3ccccc3)c2)cc1 | n | u | u | x | n | x
O=C1CC(c2ccccc2)Cc2[nH]c(=O)c(-c3nc(-c4ccc(F)cc4)cs3)cc21 (stereo not drawn) | x | n | x | n | x | x
Cc1ccccc1NC(=O)c1ccc(N(Cc2ccccc2)S(C)(=O)=O)cc1 | x | n | x | n | x | x
Cc1ccc(-c2nc3ccccc3o2)cc1NC(=S)NC(=O)/C=C/c1ccco1 | n | u | n | n | n | n
CCc1ccc(C2c3c(-c4cc(C)ccc4O)n[nH]c3C(=O)N2Cc2cccnc2)cc1 (stereo not drawn) | x | n | x | n | x | x
O=C(O)c1ccc(-c2ccc(/C=c3/sc4nc5ccccc5n4c3=O)o2)cc1Cl | n | 19µM | n | x | n | x
N#Cc1c(-c2ccccc2)nc(SCC(=O)Nc2ccccc2)[nH]c1=O | n | n | n | n | n | n
SMILES | ELG1 genotox | FLuc modulator | NPC1 promoter act | SMN2 splice up | Rab9 prom act | Luc counter
COC(=O)c1ccc(C(NC(=O)OCc2ccccc2)/C(=C/[C@@H](C)C(=O)Nc2ccc(OC)cc2)c2cccnc2)cc1 (stereo partly drawn) | x | x | x | n | x | n
NC(=O)c1c(NC(=O)c2ccc([N+](=O)[O-])o2)sc2c1CCCC2 | n | n | n | x | n | x
Cn1c(=O)n(C)c2cc(/C=C3/NC(=O)N(Cc4ccccc4)C3=O)ccc21 | 9.2µM | n | n | n | n | n
O=C(Nc1cccc(Cl)c1)Nc1cccc(Cl)c1 | n | u | n | n | n | n
Cc1ccc(/C=N/Nc2cccc3cccnc23)c(O)c1 | u | 1.5µM | 4µM | x | u | x
COc1ccccc1CNc1ccc(-c2nc(C)no2)cc1[N+](=O)[O-] | x | 13.5µM | x | x | x | x
CC(NC(=O)c1ccc2c(c1)CCN2S(=O)(=O)c1ccccc1)c1ccccc1 (stereo not drawn) | x | n | x | n | x | x
C/C(=N\NC(=O)c1cccs1)c1ccc(C(=O)O)s1 | u | n | n | x | n | x
O=c1c2ccccc2nc2ccc(NCc3ccco3)nn12 | u | 11µM | u | 14µM | u | n
COc1cc(/C=N/N=C(/C(=O)c2ccccc2)c2ccccc2)cc(OC)c1O | n | n | n | n | n | n
Cc1nn(-c2ccccc2)c(C)c1NC(=O)COC(=O)c1cccc(OC(F)F)c1 | n | n | n | x | n | x
CS(=O)(=O)N1CCN(C(=O)c2cc(-c3cccnc3)nc3ccc(Br)cc23)CC1 | n | n | n | n | n | n
CCOC(=O)c1c(/N=C/c2ccc(OC)cc2O)sc2c1CCN(C)C2 | n | u | n | x | n | x
O=C(COC(=O)c1ccccc1F)NC1CC1 | n | n | n | x | n | x
Cc1ccccc1Nc1c(-c2ccco2)nc2c(C)cccn12 | x | 13µM | x | 16µM | x | x
O=C(Nc1cccc(Cl)c1)NC1CC2CCC1C2 (stereo not drawn) | n | 23.9µM | n | x | n | x
Cc1cccc(Nc2nnc(SCC(=O)Nc3cccnc3Cl)s2)c1 | n | 6µM | n | n | n | n
O=C(NCCc1ccccc1F)c1cccc2cccnc12 | u | 16.9µM | 3.16µM | x | 1.78µM | x
O=C(Nc1ccc2c(c1)CCCN2C(=O)c1ccccc1)c1ccccc1Br | n | u | n | x | n | x
CC(=O)Nc1ccc(NC(=O)CSc2nnc(-c3ccc4c(c3)OCO4)o2)cc1 | n | x | x | x | x | x
Cc1cccc(N2CCN(C(=O)c3oc(=O)c4ccccc4c3-c3ccccc3)CC2C)c1 (stereo not drawn) | x | n | x | n | x | x
COc1ccc([N+](=O)[O-])cc1NC(=O)c1csc(C)c1 | n | 2.7µM | n | x | n | x
Cc1sc2nc3ccc(NCc4ccco4)nn3c(=O)c2c1C | n | n | n | n | n | n
CCOC(=O)CNC(=O)c1sc(NC(=O)c2cccc(F)c2)nc1C | u | 21µM | n | n | n | n
O=C(O)c1cccc(S(=O)(=O)N2CCN(S(=O)(=O)c3ccc4ccccc4c3)CC2)c1 | n | n | n | x | n | x
Cc1ccc(C(=O)/C=C\Nc2ccc(C)c(C)c2)cc1 | u | 2.13µM | 2µM | 11.2µM | 1.58µM | n
CCn1c(O)c(C=Nc2ccccc2)sc1=S | u | 9.5µM | u | x | 2.8µM | x
Cc1ccn2cc(-c3ccc(NS(=O)(=O)c4ccccc4)cc3)nc2c1 | n | u | n | n | n | n

Screens as filed in PubChem BioAssay.
